Compound activity deposited in PubChem BioAssay by National Center for Advancing Translational Sciences (NCATS).
Nrf2 inh: blocks Nrf2 signaling; Potency, µM (doses to about 46 µM), for inactives: at the highest dose activity change, negative = inhibition, hits mostly inhibitors; A549 ARE-Fluc reporter, luciferase luminescence, 18-24 h; AID 504444; 360,000 tested, 2.1% active; also: % is scaled to controls: 0 for no effect and ±100 for the full control effect; nearly all actives have a fitted effect of over 60% in size
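A549 ARE_Fluc cells (5000/well, 5% FBS OPTI-MEM) pre-incubated 2 h, then treated with compounds 18-24 h at 37C/5% CO2 in concentration-response. CellTiter-Fluor viability read first; BugLite luciferase luminescence after 15 min at room temperature gives Nrf2 activity.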
rTrxR1 inhibitor: rat TrxR1 inhibition. 390,000 tested, 1% active. Potency, µM (doses to about 114 µM), inactives show at the highest dose activity change, negative = inhibition, usual class: inhibitors. recombinant rTrxR1, NADPH fluorescence consumption, selenite substrate; also: % is scaled to controls: 0 for no effect and ±100 for the full control effect; nearly all actives have a fitted effect of over 65% in size
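Rat TrxR1 (90 nM in the dispensed reagent) was pre-reduced with 400 uM NADPH for 5 min at room temperature, then incubated with compound for 15 min. After 400 uM selenite was added, NADPH fluorescence (Ex 340/Em 450 nm) was followed for 8 min.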
Nrf2 activator: activates Nrf2 signaling. AREc32 ARE-luciferase reporter (MCF7-derived line), luminescence, 24 h. Potency, µM (top dose mostly 46.1 µM), for the others: at the highest dose activation, hits mostly activators. 410,000 tested, 0.31% active; also: % of control where 0% means no effect; nearly all actives have a fitted effect of over 65% in size
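Each well held 1000 AREc32 cells, which were incubated with compound for 24 hr at 37 deg C after overnight attachment, and ARE reporter activity was quantified by firefly luciferase luminescence.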
GALK inh: inhibitors of human galactokinase; Potency, µM (series often up to 57.5 µM), for inactives: at the top dose activity change, negative = inhibition, usual class: inhibitors; P51570; Purified GALK, Kinase-Glo residual ATP luminescence; AID 1868; 270,000 tested, 0.007% active; also: % is scaled to controls: 0 for no effect and ±100 for the full control effect
Target sequence (P51570 whole entry, looked up): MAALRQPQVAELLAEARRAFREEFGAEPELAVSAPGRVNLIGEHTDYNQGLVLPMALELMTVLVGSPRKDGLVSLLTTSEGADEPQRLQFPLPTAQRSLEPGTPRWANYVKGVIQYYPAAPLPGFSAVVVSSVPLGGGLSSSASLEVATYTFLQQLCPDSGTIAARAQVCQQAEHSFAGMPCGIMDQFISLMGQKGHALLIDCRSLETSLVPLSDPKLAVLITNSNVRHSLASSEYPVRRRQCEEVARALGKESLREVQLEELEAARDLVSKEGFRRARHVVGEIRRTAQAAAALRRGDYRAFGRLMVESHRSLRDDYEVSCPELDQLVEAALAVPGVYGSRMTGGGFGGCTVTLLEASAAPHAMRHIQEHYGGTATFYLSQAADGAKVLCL
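ATP-depletion format; final 35 uM ATP, 100 uM D-galactose, 5 nM enzyme; pH 8.0 HEPES/Mg2+ buffer; 60 min RT; luminescence read 10 min after detection reagent.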
TrxR1 substrate: substrates of rat thioredoxin reductase 1; O89049; purified TrxR1 substrate turnover, NADPH consumption readout; Potency, µM (series often up to 114 µM), for the others: at the top dose activity change, negative = substrate turnover; 390,000 tested, 0.01% active; also: % is scaled to controls: 0 for no effect and ±100 for the full control effect; nearly all actives have a fitted effect of over 50% in size
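Rat TrxR1, dispensed at 90 nM, was prereduced with 400 uM NADPH (final) for 5 min at ~22 deg C, then incubated with compound 15 min before 400 uM selenite. A first-read NADPH fluorescence drop versus no-compound background flagged substrates.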
A549 viability: counter-screen for Nrf2 inhibitors: cytotoxicity in A549 cells; 390,000 tested, 0.16% active; Potency, µM (doses to about 46 µM), without a hit: top-dose activity change, negative = cytotoxicity, hits mostly inhibitors; A549 ARE-Fluc cells, CellTiter-Fluor viability, 18-24 h; also: % is scaled to controls: 0 for no effect and ±100 for the full control effect
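Cytotoxicity counterscreen: CellTiter-Fluor fluorescence was measured in A549 ARE_Fluc cells after 18-24 h of compound exposure in a concentration series. The subsequent BugLite luminescent read reports ARE-luciferase activity.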
Numbers without * were called inactive; ? = inconclusive; . = not tested or not shown; [ ] = remark or other dose. Rows were chosen to be rich in hits. Some 3% of all compounds tested hit in one or more screens of this group. Calls follow the shape of the dose curve; as a rule, active = well fitted curve in the direction sought with a large enough effect; inconclusive = small, poorly fitted or top-dose-only effect, or another doubt; inactive = no such curve, though single readings can be large; an effect the other way counts as inactive or inconclusive. Potency is read from the fitted curve at half-maximal effect.

SMILES	Nrf2 inh	rTrxR1 inhibitor	Nrf2 activator	GALK inh	TrxR1 substrate	A549 viability
Cc1cccc(C(=O)NCCC(=O)NCc2ccccc2F)c1	7%	6%	-1%	.	0%	2%
COc1ccc(Nc2ncnc3sccc23)cc1OC	?	-8%	0%	2%	7%[57.1 µM]	3%
COc1cc(Nc2ccccc2Cl)c([N+](=O)[O-])nc1[N+](=O)[O-]	?	0.4µM*	?	1%	-4%[57.1 µM]	?
O=C(O)c1ccc2c(c1)C(=O)N([C@]1(C(=O)O)CC1c1ccccc1)C2=O (some centres undefined)	10%	.	.	.	.	-3%
COC(=O)c1cc(=O)n(CCc2ccc(OC)c(OC)c2)c(=Nc2ccc(F)c(Cl)c2)s1	23µM*	18%[57.1 µM]	0%	0%	1%[57.1 µM]	?
COc1ccc(NC(=O)CCCOc2ccc(Cl)c(C)c2)cc1S(=O)(=O)N1CCOCC1	18µM*	14%	0%	.	-3%	?
Fc1cccc(/C=N/Nc2ccccn2)c1	?	19%[57.1 µM]	7.1µM*	12%	5%	1%
CCc1cnc2c(c1SCC(=O)c1ccc(Cl)cc1)c(=O)n(C)c(=O)n2C	.	9%[57.1 µM]	6%	.	-6%[57.1 µM]	6%
Cc1cc(S(=O)(=O)N2CCOCC2)ccc1OCC(=O)NCc1ccco1	-5%	-8%[57.1 µM]	1%	-1%	-4%[57.1 µM]	1%
Cc1ccc(S(=O)(=O)N2CCN(c3ncnc4scc(-c5ccc(F)cc5)c34)CC2)cc1	?	-3%[57.1 µM]	1%	.	-5%[57.1 µM]	-15%
Cc1noc2ncnc(N3CCCC(C(=O)Nc4cc(F)ccc4F)C3)c12 (centres undefined)	?	17%	7%	.	2%	0%
COc1ccc(-c2nc(CN3CCC(C(=O)NCCCN4CCN(c5ccccc5F)CC4)CC3)c(C)o2)cc1OC	-10%	-24%	2%	.	-10%	?
COCCOC(=O)CSc1ncccc1-c1nc2cc(C)c(C)cc2[nH]1	15µM*	-23%	3%	9%	16%	2%
CCc1cc(C(=O)N2CCCC(N3CCN(c4cccc(C(F)(F)F)c4)CC3)C2)n(C)n1 (centres undefined)	8.2µM*	10%	0%	-5%	4%	-17%
CC(=O)OCON[N+]([O-])=NC1CCCCC1	5%	9%	.	.	-4%	1%
Cc1cccc(N2C(=O)CC(Sc3ncn[nH]3)C2=O)c1 (centres undefined)	?	20µM*	3%	0%	-4%	-6%
O=C(CSc1nc(=O)[nH]c2c1CCC2)NCc1ccccc1Cl	.	11%[57.1 µM]	-1%	.	5%[57.1 µM]	4%
Cc1nc(NCc2ccccn2)c2ccccc2n1	6.5µM*	11%	-1%	-1%	8%	-2%
CN(C)CCNC(=O)c1ccccc1	7%	8%	3%	1%	3%	-9%
Cc1cccc(NS(=O)(=O)c2ccc(NC(=O)CN(c3cc([N+](=O)[O-])ccc3C)S(C)(=O)=O)cc2)c1	18µM*	0%	3%	.	-11%	?
Cc1cc(C)cc(OCC(=O)N2N=C(c3cccnc3)CC2(O)C(F)(F)F)c1 (centres undefined)	23µM*	0%	0%[9.22 µM]	.	0%	-9%
CN1C(=O)N(CC(=O)Nc2cccc(S(=O)(=O)N(C)c3ccccc3)c2)C(=O)C12CCCCC2	-18%	16%	0%	.	-2%	-8%
Cc1ccc(S(=O)(=O)/N=C2/C=C(Sc3ncn[nH]3)C(=O)c3ccccc32)cc1	?	?	-3%	1%	10µM*	?
Cc1ccc(-c2nn3c(C)nnc3s2)cc1NC(=O)c1ccc(-c2ccc(Cl)cc2Cl)o1	?	13%	-1%	-4%	112%	21µM*
CCOC(=O)c1c(C)[nH]c(C=O)c1Cc1cccc(Cl)c1	26µM*	-1%[57.1 µM]	0%	-3%	2%[57.1 µM]	?
SMILES	Nrf2 inh	rTrxR1 inhibitor	Nrf2 activator	GALK inh	TrxR1 substrate	A549 viability
Cc1ccc(-n2nc(C)c(C(=O)NCCCN3CCN(c4cccc(Cl)c4)CC3)c2-n2cccc2)cc1	16µM*	62%	-1%	.	5%	?
Cc1cc(Nc2ccccc2)nc(NCc2ccccc2)n1	-18%	-17%	2%	-2%	-19%	19%
COc1ccccc1C1C(C(=O)c2cc3ccccc3o2)=C(O)C(=O)N1CCN1CCOCC1 (centres undefined)	-8%	22µM*	5%	4%	-10%	-7%
COCc1[nH]c(=S)c(C#N)cc1C(=O)OC	5%	14µM*	3%	4%	1%[57.1 µM]	9%
COc1ccc(Cn2c(=O)[nH]c3cc(C(=O)NC4CCCC4)ccc3c2=O)cc1	-11%	8%	0%	-1%	1%	2%
Cn1cc(CCNC(=O)CC2C(=O)NCCN2Cc2cccc(Oc3ccccc3)c2)cn1 (centres undefined)	15µM*	25µM*	0%	2%	17%	6%
COc1ccc(NC(=O)Cn2cnc3ccc(S(=O)(=O)N4CCC(C)CC4)cc3c2=O)c(OC)c1	-4%	5%	0%	.	0%	4%
COc1cc(C)c(Cl)cc1S(=O)(=O)NCc1ccncc1	.	.	.	0%	.	.
CCN1C(=O)/C(=C\C=C2/C=CC=CN2CC)SC1=S	?	?	0%	8%	-12%	15µM*
CCNc1cccc(S(=O)(=O)N2CCN(S(=O)(=O)c3ccc4c(c3)OCCO4)CC2)c1	?	.	.	.	.	-8%
COc1cccc(NC(=O)Nc2nc(-c3ccc(OC)c(OC)c3)cs2)c1	7.3µM*	9%	-2%	0%	-3%	16µM*
Cc1ccc(C(=O)c2ccc([N+](=O)[O-])cc2)cc1	-8%	5%	0%	-2%	7%	3%
Cc1cc(Nc2ccccc2Cl)n2nc(-c3ccco3)nc2n1	.	5%[57.1 µM]	7%	.	5%[57.1 µM]	3%
O=C1C=CC(=O)N1c1cccc2cccnc12	-1%	56µM*	3%	.	13%	5%
O=C(c1ccccc1)N1CCN(c2ncnc3sc4c(c23)CCC4)CC1	16µM*	-2%	1%	1%	-1%	-4%
O=C1c2cccc(NCCCNCCO)c2C(=O)c2cccc(NCCCNCCO)c21	?	-5%[11.4 µM]	-1%	.	10%[57.1 µM]	18µM*
Cc1ccc(S(=O)(=O)NCC(c2ccc(N(C)C)cc2)N2CCc3ccccc32)cc1 (centres undefined)	.	17%[57.1 µM]	-1%	.	6%[57.1 µM]	-16%
CNc1ccccc1	1%	6%	-1%	.	1%	-2%
